LmPK inh: inhibitors of Leishmania mexicana pyruvate kinase. Q27686. purified LmPK, Kinase-Glo ATP luminescence, 1 h. Potency, µM (doses to about 57.5 µM), for the others: at the top dose activity change, negative = inhibition, usual class: inhibitors. 290,000 compounds, 0.37% hits
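Kinase-Glo luminescence read after 1 h RT reaction of 0.1 nM LmPK with 0.5 mM PEP and 0.1 mM ADP. Activity scaled between uninhibited and enzyme-free controls.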
RE007 growth inh: less growth of the S. pombe RE007 Vpr strain. S. pombe RE007 Vpr strain, BacTiter-Glo ATP luminescence, 24 h. Potency, µM (top dose mostly 92.2 µM), for inactives: top-dose activity change, negative = less growth, actives largely listed as inhibitors. 360,000 compounds, 0.21% hits. AID 651644; active = well fitted falling curve with a large enough effect; inconclusive = small, poorly fitted or top-dose-only effect; inactive = no such curve, though single readings can be large or run the other way; note: nearly all actives have a fitted effect of over 50% in size
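Fission yeast RE007 carrying one integrated HIV-1 vpr copy, seeded at OD 0.01 in PMG+AL medium with 23 nL pinned compound. Grown 24 h at 30 degrees; viability read by BacTiter-Glo luminescence after 5 min.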
TbPYK inhibitor: blocks Trypanosoma brucei pyruvate kinase | Q57TT1 | TbPYK enzyme, Kinase-Glo Plus ATP luminescence, 45 min | Potency, µM (series often up to 76.8 µM), inactives show top-dose activity, negative = inhibition, usual class: inhibitors | 410,000 compounds, 0.12% hits | AID 624173; note: nearly all actives have a fitted effect of over 50% in size
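In this concentration-response screen, enzyme-free wells defined baseline while DMSO plates tracked drift. Each reaction combined TbPYK, substrate, compound and 130 uM ADP for 45 min at room temperature. Kinase-Glo Plus luminescence gave the signal.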
FBPA Giardia inh: inhibitors of Giardia lamblia fructose-1,6-bisphosphate aldolase | A8B2U2 | purified Giardia FBPA | Potency, µM (series often up to 59.6 µM), inactives show top-dose activity, negative = inhibition, usual class: inhibitors | 290,000 compounds, 0.71% hits; note: nearly all actives have a fitted effect of over 55% in size
Target sequence (A8B2U2 whole entry, looked up): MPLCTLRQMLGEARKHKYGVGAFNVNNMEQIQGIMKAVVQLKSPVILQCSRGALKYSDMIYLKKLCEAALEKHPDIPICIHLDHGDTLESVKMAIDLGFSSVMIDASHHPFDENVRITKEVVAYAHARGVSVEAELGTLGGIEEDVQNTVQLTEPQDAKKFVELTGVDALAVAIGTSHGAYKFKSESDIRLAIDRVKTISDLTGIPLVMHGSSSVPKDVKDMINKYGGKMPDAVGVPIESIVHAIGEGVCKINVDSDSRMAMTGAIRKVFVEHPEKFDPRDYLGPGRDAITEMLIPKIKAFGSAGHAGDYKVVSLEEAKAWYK
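Giardia FBPA (40 nM reagent) was preincubated 10 min at RT with compound (up to 57.5 uM final), then substrate plus GAPDH/TPI/NAD/arsenate coupling system with diaphorase/resazurin was added; resorufin fluorescence (525/598 nm) was read after 20 min.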
* hit, by the source's call; ? = inconclusive; nt = no result shown; [ ] = another dose, or the depositor's remark. This is a sample that favours compounds with a hit; in the whole collection about 0.95% have one here. Unless noted, calls come from the whole dose curve; as a rule, active = well fitted curve in the direction sought with a large enough effect; inconclusive = small, poorly fitted or top-dose-only effect, or another doubt; inactive = no such curve, though single readings can be large; an effect the other way counts as inactive or inconclusive. % is set by controls: 0 for no effect and ±100 for the full control effect; potency is the fitted concentration of half-maximal effect.

SMILES	LmPK inh	RE007 growth inh	TbPYK inhibitor	FBPA Giardia inh
CCSC(=O)N=Nc1ccc(O)cc1	nt	16µM*	-12%	nt
Cc1ccc(C)c(-c2csc(NC(=O)C3=COCCO3)n2)c1	nt	25µM*	-1%	nt
S=c1[nH]c(-c2ccccc2)cn1/N=C/c1ccncc1	4.5µM*	3%	?	-1%
Cn1c(=O)c(C(=O)NNC(=O)c2ccccc2Cl)c(O)c2ccccc21	-1%	-25%	-22%	-2%
O=c1[nH]c(=S)n(-c2ccc(Br)cc2)c2ncccc12	nt	-8%	-4%	nt
COc1ncc2nc(-c3cn(C)c4ccccc34)c(=O)n(C)c2n1	nt	nt	nt	-8%
CCN(CC)CCNc1cc(C)nc2c1C(=O)C(=O)C=C2N1CCCCC1	?	0%	1%	2µM*
Cc1cc(C)c2c(-n3cccc3)c(C(=O)NCCCN3CCCCC3C)sc2n1 (stereo unspecified)	nt	nt	-3%	nt
CCCn1c(-c2ccc(F)cc2)nc2c(NCCCN(CC)CC)nc(C)nc21	nt	nt	nt	2%
CCOC(=O)c1c(N)sc2c1CCN(Cc1ccccc1)C2	nt	nt	3%	18µM*
O=C(N/N=C\c1ccc2c(c1)OCO2)c1ccco1	14µM*	-27%	-22%	1%
CCN1CCN(CCCN(Cc2ccco2)C(=S)Nc2ccc(C)c(Cl)c2)CC1	4%	-19%	-6%	0%
COC(=O)C1(C)C=C(Nc2ccc(OC)cc2)C(=O)N1c1ccc(OC)cc1 (stereo unspecified)	nt	nt	nt	-13%
Cc1ccc(-c2nc3n(n2)Cc2ccccc2-3)cc1	7.9µM*	?	-21%	-17%
Oc1ccc2ccccc2c1N=Nc1ccccn1	-14%	35µM*	-4%	-1%
Cc1ccc(/C=C/c2nc3ccccc3s2)s1	28µM*	?	-2%	-11%
Cc1cccc(C(=O)NNC(=O)c2c(O)c3ccccc3n(C)c2=O)c1	-7%	40µM*	5%	4%
O=c1c2ccccc2sn1-c1ccc(Cl)cc1Cl	nt	45µM*	18µM*	nt
Cn1cnc2c(F)c(Nc3ccc(Br)cc3Cl)c(C(=O)NOCCO)cc21	nt	nt	3%	nt
Nc1ncnc2c1ncn2[C@@H]1O[C@H](COP(=O)(O)CP(=O)(O)OP(=O)(O)O)[C@H](O)[C@H]1O	nt	nt	nt	-2%
O=C(N=c1nc2ccccn2s1)c1ccccc1	3.5µM*	-25%	?	21%
COc1ccc(N=Cc2c(O)c3ccccc3oc2=O)cc1	16µM*	-9%	-16%	-5%
O=C(O/N=C1/CCCc2occc21)c1ccccc1	13µM*	-19%	-6%	-1%
COc1ccc(N2Cc3ccccc3C2=O)cc1	14µM*	?	-26%	-2%
CCOc1ccccc1CNc1ccc(O)cc1	-3%	-11%	5%	11µM*
SMILES	LmPK inh	RE007 growth inh	TbPYK inhibitor	FBPA Giardia inh
Cc1cc2nc(-c3ccc[nH]c3=O)[nH]c2cc1C	11µM*	7.1µM*	?	7%
N#CCCN(Cc1cccnc1)C(=S)NC(=O)c1ccco1	-2%	4%	-1%	10%
O=c1c2oc3ccccc3c2[nH]c(=S)n1-c1ccccc1	-7%	nt	-31%	2%
c1ccc(Oc2nc(NC3CCCCC3)c3[nH]cnc3n2)cc1	nt	nt	nt	16µM*
O=C(Nc1cc(Cl)ccc1Cl)C1CCCO1 (stereo unspecified)	-1%	?	-1%	1%
Cc1cccc(C(=O)OCC(=O)N2CCCC2=O)c1O	nt	2µM*	-6%	nt
COc1ccc2nc(-c3ccc(N)cc3)[nH]c2c1	?	-7%	-12%	-12%
CS(=O)(=O)Nc1ccc(-c2n[nH]c(=S)n2-c2ccccc2)cc1	10µM*	0%	0%	11%
CN(C)c1ncc2nc(-c3cccc(C#N)c3)c(=O)n(CCC#N)c2n1	nt	nt	nt	3%
CCOC(=O)c1c(N2C(=O)C=CC2=O)sc(C)c1C	?	13µM*	25µM*	-15%
O=S(=O)(O)OCC1OC(COS(=O)(=O)O)(C2(OS(=O)(=O)O)OC(CO)C(OS(=O)(=O)O)C(OS(=O)(=O)O)C2OS(=O)(=O)O)C(OS(=O)(=O)O)C1OS(=O)(=O)O (stereo unspecified)	nt	nt	-3%	nt
Cc1occc1C(=O)Nc1cc(C(C)(C)C)on1	13µM*	-26%	?	1%
COc1ccc2nc(-c3cccc(N)c3)[nH]c2c1	22µM*	-9%	-7%	?
COC1=CC(=O)C(C(=O)c2ccccc2)=CC1=O	nt	nt	nt	1.1µM*
NCCCC(N)C(=O)O (stereo unspecified)	nt	nt	-6%	nt
CCCCCN(CCCCC)C(=O)[C@H](CCC(=O)O)NC(=O)[C@H](Cc1ccc(OP(=O)(O)O)cc1)NC(C)=O	nt	nt	nt	3%
Cc1ccc(S(=O)(=O)NC(=O)O[C@@H]2C(=O)c3cc(Br)ccc3O[C@H]2c2ccc3c(c2)OCO3)cc1	nt	nt	nt	4%
CC[C@H](C)[C@H](NC(=O)[C@H](CC(C)C)NC(=O)[C@H](CC(N)=O)NC(=O)[C@@H](NC(=O)[C@@H](N)Cc1ccc(O)cc1)[C@@H](C)CC)C(=O)N[C@@H](Cc1ccc(O)cc1)C(=O)N[C@@H](CCCN=C(N)N)C(=O)N[C@@H](CC(C)C)C(=O)N[C@@H](CCCN=C(N)N)C(=O)N[C@@H](Cc1ccc(O)cc1)C(N)=O	nt	nt	nt	3%
COC(=O)C1CCN(C2CC(=O)N(c3cc(C)cc(C)c3)C2=O)CC1 (stereo unspecified)	2%	35µM*	3%	1%
O=C1NC(=S)N(Cc2ccco2)C(=O)/C1=C\c1cccs1	17%[11.5 µM]	nt	nt	16µM*
O=C(CSc1cccc[n+]1[O-])c1cc2ccccc2o1	21%	8.9µM*	-12%	?
O=C(Cn1cnnn1)N[C@@H]1C(=O)N2C(C(=O)O)=C(CSc3nncs3)CS[C@H]12	nt	nt	-14%	nt
Cc1cccc(C(=O)OCC(=O)N2CCCCCC2)c1O	nt	2%	-3%	nt
O=C(/C=C/Nc1ccc(F)cc1F)c1cccs1	8.9µM*	-29%	?	-14%
S=c1[nH]nc(CCc2nc3ccccc3[nH]2)n1-c1ccccc1	-12%	1%	?	2%
SMILES	LmPK inh	RE007 growth inh	TbPYK inhibitor	FBPA Giardia inh
NCCO	nt	nt	0%[157 µM]	nt
O=C(O)c1ccc(N2C(=O)/C(=C/C=C/c3ccccc3)SC2=S)cc1	3%	-16%	-17%	-14%
O=C(O)c1ccc(N/N=C/c2ccc(F)c(F)c2)cc1	-17%	?	-1%	6%
CCC(=O)NC(c1ccc(C)cc1)c1cc([N+](=O)[O-])c2cccnc2c1O (stereo unspecified)	-1%	-9%	?	?
CC1(C)Cc2ccccc2C2=NNC(=O)C2=N1	-2%	10%	-1%	4.5µM*
COC(=O)c1ccc2c(c1O)C(=O)c1ccccc1C2=O	-1%	4.5µM*	2%	?
CCOc1ccc(NC(=O)Nc2cccnc2)cc1	25µM*	?	-7%	-5%

From PubChem BioAssay
